Screens: PubChem, Sanford-Burnham Center for Chemical Genomics
NadD block: NadD (S. aureus) enzyme inhibition | purified NadD enzyme, colorimetric absorbance read-out | AID 602399 | 360,000 tested, 0.78% active | inhibition, % at 20 µM; in the data active = inhibition above about 26%
MPTP block: permeability transition pore inhibition | isolated mouse mitochondria, Ca2+ swelling absorbance, 30 min | inhibition, % at 10 µM | 360,000 tested, 1.4% active | AID 602449;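 active = inhibition of 50% or more, scaled per plate between neutral and stimulator controls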;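 note: 0% = DMSO wells given calcium and 100% = 1 mM EGTA wells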
TAG inh: inhibitors of triacylglycerol accumulation | H9c2 cells, Nile Red lipid (TAG) fluorescence; cells loaded with 200 µM oleic acid | inhibition, % at 12.5 µM | 230,000 tested, 0.66% active;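 active = pattern-corrected inhibition of lipid staining of at least 50% with the nuclear-stain viability signal not falling by more than 50%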;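 note: 0% = DMSO wells and 100% = triacsin C control wells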
aDG glyco up: increases alpha dystroglycan glycosylation; Pro5-aDG cells, alpha-DG glycosylation AlphaScreen (IIH6); 0% Pro5, 100% B10-LARGE cell signal; activation, % at 10 µM; 360,000 tested, 0.22% active; AID 624168;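 active = activation of at least 8% versus controls, or a plate z-score of at least 8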;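 note: Pro5 are CHO cells carrying HIG-tagged alpha-DG that lacks glycosylation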
TAG conf: triacylglycerol accumulation inhibition, confirmation | shares compounds with TAG inh | H9c2 lipid accumulation, Nile Red fluorescence; cells loaded with 200 µM oleic acid | inhibition, % at 12.5 µM | 990 tested, 71% active | AID 651629;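 active = mean inhibition across replicates of 40% or more; inactive = mean inhibition below 40%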;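 note: plate controls were DMSO only wells for no effect and Triacsin C treated wells for full effect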
Active calls of the source: *; x = no result given. Only some compounds are listed: those with a hit (about 2.7% of all), similar ones and a draw of the others.

SMILES	NadD block	MPTP block	TAG inh	aDG glyco up	TAG conf
O=C(Cc1ccc(F)cc1)Nc1nc(-c2ccc(F)cc2)cs1	-5.0	-0.1	x	0.4	x
Cc1ccc(OCc2cc(C(=O)NC(C)Cc3cccnc3)no2)cc1C (configuration not stated)	4.2	-0.8	x	0.3	x
COC(=O)[C@]1(CC(C)C)N[C@H](c2ccc(-c3cccc(Cl)c3)cc2)[C@@H]2C(=O)N(C)C(=O)[C@@H]21	0.0	0.9	60.8*	0.2	35.7
COc1cccc(C(=O)OCC(=O)N2CCc3ccccc3C2)c1	-4.8	-0.2	-20.1	-0.2	x
COc1ccc(C(C)C)cc1S(=O)(=O)Nc1cccnc1	-2.3	0.5	3.0	-0.2	x
O=C(OCc1ccc(Br)cc1)c1cc([N+](=O)[O-])ccc1N1CCOCC1	-2.5	1.5	52.0*	-0.2	61.2*
CC1=CC2=NC(=O)CC(C)(C(=O)N(CC(=O)NC3CCCC3)Cc3ccccc3)N2C=C1 (configuration not stated)	-5.9	0.1	x	-0.1	x
CCOC(=O)c1cc(CC)sc1NC(=O)c1cc([N+](=O)[O-])ccc1N1CCOCC1	4.0	19.5	91.5*	-0.1	59.8*
O=C(NCc1cccnc1)Nc1cccc(C(F)(F)F)c1	-1.2	0.7	-4.4	3.1	x
CCOc1cc2[nH]c(=O)n(CCCCC(=O)N3CCCCCC3)c(=O)c2cc1OCC	2.9	2.9	63.1*	-0.1	35.0
O=C(NC(NC(=S)Nc1cccc(C(=O)O)c1)C(Cl)(Cl)Cl)OCc1ccccc1 (configuration not stated)	2.3	-0.3	x	-0.2	x
CCc1cc(=O)oc2cc(C)c(CN3CCCC3)c(O)c12	17.2	5.1	x	0.0	x
CCOc1ccc(S(=O)(=O)NCc2ccccn2)cc1NC(=O)c1ccccc1	-5.0	-0.3	58.1*	0.0	77.5*
COc1ccc(O)c(CN2CCC(n3nccc3NC(=O)c3ccccc3Cl)CC2)c1	2.5	1.0	16.0	-0.1	x
O=C(O)CC1(CC(=O)Nc2cc(C(F)(F)F)cc(C(F)(F)F)c2)CCCCC1	-1.3	36.9	93.8*	-0.2	-9.7
Nc1nnc(-c2ccco2)s1	2.1	-0.3	x	-0.2	x
O=C(Nc1ccccc1Cl)c1cc(C2CCCN(C(=O)c3cccc(O)c3)C2)on1 (configuration not stated)	-8.3	0.5	12.3	0.2	x
CC(C)OCC(O)CN1CCC(Cc2ccccc2)CC1 (configuration not stated)	2.1	-1.1	x	-0.3	x
COc1ccc(NS(=O)(=O)c2cccc(C(=O)N/N=C/c3cn(-c4ccccc4)nc3-c3ccccc3)c2)cc1	12.5	6.4	60.2*	-0.1	62.1*
CC(=O)Nc1cccc(-c2ccnc3c2CC(C)(C(=O)NCc2ccc(N(C)C)cc2)O3)c1 (configuration not stated)	1.6	-0.3	57.4*	0.0	54.0*
CC(CC(=O)Nc1ccc2c(c1)c(=O)n(C)n2-c1ccc2ccccc2c1)C(F)(F)F (configuration not stated)	4.0	1.4	54.6*	-0.1	44.1*
O=S(=O)(c1ccc(-c2ccccn2)s1)N1CCC2(CC1)OCCO2	-4.7	6.1	-17.1	-0.2	x
CCOc1ccc2nc(NC(=O)CN3CCC(n4nnc5cc(F)ccc54)CC3)sc2c1	8.2	1.9	57.7*	1.4	43.5*
Cc1cccc2c(C(=O)N3CCN(c4ccccc4)CC3)cc(-c3ccncc3)nc12	17.4	-1.8	60.2*	-0.2	76.6*
CCOC(=O)C1(C)CCCN(C(=O)c2ccc(C)c(F)c2)C1 (configuration not stated)	1.3	-2.6	-9.0	0.2	x
SMILES	NadD block	MPTP block	TAG inh	aDG glyco up	TAG conf
CCOc1ccc(CCNC(=O)CN(C)S(=O)(=O)c2cccc3nsnc23)cc1OCC	-4.7	1.3	50.6*	-0.1	43.7*
CCOc1ccccc1NC(=O)C1CCN(C(=O)NCc2ccccc2)CC1	-5.4	0.6	63.0*	0.0	47.0*
Cc1ccc(-c2nn(-c3ccccc3)cc2NC(=O)CCl)cc1	-4.0	2.4	51.2*	-0.2	79.9*
Nc1[nH]n2c(=O)c3c(nc2c1N=Nc1ccccc1)CCCC3	15.5	-0.7	1.8	-0.3	x
COc1ccc(CNC(=O)C2CCN(c3nc(-c4ccccc4)nc4c3CCC4)CC2)cc1	0.8	1.5	52.4*	0.4	41.5*
Cc1ccccc1NC(=S)NC(NC(=O)c1ccco1)C(Cl)(Cl)Cl (configuration not stated)	-2.2	3.7	x	0.4	x
COc1cccc(C2c3c(C)nn(-c4ccc([N+](=O)[O-])cc4)c3N=C3C(=O)Nc4ccccc4N32)c1 (configuration not stated)	18.5	4.5	75.8*	-1.1	80.7*
COc1ccc(CNC(=O)/C=C/c2ccc(OCCCF)cc2)cc1	-1.4	0.9	55.6*	0.4	30.8
Cc1onc(C(=O)Nc2cccc(C(F)(F)F)c2)c1[N+](=O)[O-]	-3.1	-0.8	x	0.1	x
O=C(Nc1ccc2c(c1)OCCO2)c1cc2sccc2n1Cc1ccccc1	2.0	9.7	60.3*	0.9	25.5
Cc1ccc(NC(=O)c2cc([N+](=O)[O-])ccc2NCc2cccnc2)cc1Cl	18.7	10.7	67.8*	0.7	40.5*
CCCN1C(=O)c2ccccc2NC1c1ccc(O)c(OCC)c1 (configuration not stated)	-8.2	0.2	x	0.2	x
Cc1cccc(C)c1NC(=O)c1cc(S(=O)(=O)N2CCc3ccccc32)cn1C	0.5	-1.0	-8.1	0.2	x
Cc1ccc(-c2csc(C3C(N)=NC(S)=C(C#N)C34CCCCC4)n2)cc1 (configuration not stated)	27.5	-1.2	4.3	0.0	x
NC1=NC[C@H](Cc2ccccc2)N1CCc1cc(C(F)(F)F)cc(C(F)(F)F)c1	-0.7	0.6	55.2*	0.2	46.0*
CCC(=O)Nc1c(-c2ccc(OC)cc2)c(=O)c2ccccc2n1C	1.0	-1.9	61.0*	-0.2	3.5
Cc1cc(C)n(-c2cc(N3CCN(S(=O)(=O)c4ccc(C)c(C)c4)CC3)ccc2[N+](=O)[O-])n1	14.0	-0.3	x	0.2	x
CC(N)c1csc(Nc2ccc(S(C)(=O)=O)cc2)n1 (configuration not stated)	0.1	-1.2	-9.7	0.0	x
CCOc1ccccc1NC(=O)CCC(=O)Nc1ccccc1OCC	-4.6	-1.7	58.9*	-0.1	49.1*
Cn1c(=O)c2cc(NC(=O)Cc3cccnc3)ccc2n1-c1ccc2ccccc2c1	9.8	-0.1	6.7	-0.2	x
O=C(Nc1ccncc1)C1CCCN(S(=O)(=O)c2cccc3cccnc23)C1 (configuration not stated)	-2.2	-0.4	60.3*	0.2	40.9*
Cc1ccc(S(=O)(=O)N(C)CC(=O)NNC(=O)CCC(=O)c2ccc(F)cc2)cc1	-0.9	0.6	-2.5	0.1	x
Cc1cc(C)c2nc(N3CCC(C(=O)NCCCN4CCCCC4)CC3)sc2c1	-5.1	0.0	60.4*	3.3	33.0
CC(C)(C)c1csc(NC(=O)c2ccccc2O)n1	-1.3	22.1	-16.6	0.2	x
